According to PubChem BioAssay (EPA / NIEHS):
Inconclusive results are not listed. Calls of active or inactive are those of the source. How the source made its calls, unless noted: active means hit-call score of the fitted dose curve at least 0.9, where 1 is the maximum; inactive means score below 0.9.

Assays:
[1] = target: Estrogen receptor (Homo sapiens) (UniProt P03372); assay: CCTE_Deisenroth_AIME_384WELL_LUC_Shift: CCTE's 384-well Estrogen Receptor Transactivation Assay with AIME metabolic competence data shift (ERTA luciferase; difference in metabolism positive and negative), Deisenroth Lab (AID 2284041);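 further: shift is response with S9 minus without S9 so positive means metabolism raised ER signal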
Procedure, shortened: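 Chemicals (0.002–200 uM, 10 points) pre-incubated 2 h with alginate-encapsulated induced male Sprague Dawley rat liver S9 or S9-free, then medium applied 24 h to VM7Luc4E2 cells; luciferase. Endpoint is per-concentration difference, S9-positive minus negative.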

DIO2 (gene 1734) = assay: CCTE_GLTED_hDIO2: CCTE's human Deiodinase 2 (DIO2) Inhibition Assay, Great Lakes Toxicology and Ecology Division (GLTED) Lab (AID 2284050; active means hit-call score of the fitted dose curve at least 0.9, where 1 is the maximum)
Procedure, shortened: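 Cell-free human DIO2 enzyme was incubated with test chemical for 3 h; iodide liberated from substrate was then quantified by the Sandell-Kolthoff reaction (absorbance), run in triplicate. Loss of signal versus DMSO baseline indicated inhibition.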

DIO3 (gene 1735) = assay: CCTE_GLTED_hDIO3: CCTE's human Deiodinase 3 (DIO3) Inhibition Assay, Great Lakes Toxicology and Ecology Division (GLTED) Lab (AID 2284055; active means hit-call score of the fitted dose curve at least 0.9, where 1 is the maximum;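 further: potency is for inhibition seen as loss of released iodide signal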)
Procedure, shortened: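 Cell-free assay with human DIO3 enzyme produced by adenovirus expression; enzyme incubated with test chemical for 3 hours. Liberated iodide then measured by Sandell-Kolthoff absorbance; loss of signal versus DMSO baseline indicates inhibition, run in triplicate.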

[2] = CCTE_Shafer_MEA_dev_active_electrodes_number: CCTE's Neural Network Formation Assay for Number of Active Electrodes, Shafer Lab (AID 2284040; active means hit-call score of the fitted dose curve at least 0.9, where 1 is the maximum;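 on AC50: potency for loss of active electrodes versus DMSO so lower counts are hits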)
Procedure, shortened: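 Rat cortical primary cultures, 1.5 x 10^5 cells/well, PEI-coated MEA, laminin drop. Continuous exposure DIV 0–12; full media/compound change DIV 5, 9. Readout: electrodes with mean firing ≥5 spikes/min; AUC across days; loss vs DMSO.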

[3] = CCTE_Shafer_MEA_dev_burst_rate: CCTE's Neural Network Formation Assay for Burst Rate, Shafer Lab (AID 2284042);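 on AC50: potency for loss of burst rate below DMSO control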
Procedure, shortened: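 Exposure ran continuously over 12 days of network development in rat cortical cultures, with compound refreshed during full media changes on DIV 5 and 9. Single-electrode bursts per recording time, well-mean over active electrodes, trapezoidal AUC across days 5–12, fitted downward relative to DMSO.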

[4] = CCTE_Shafer_MEA_dev_bursting_electrodes_number: CCTE's Neural Network Formation Assay for Number of Bursting Electrodes, Shafer Lab (AID 2284043; active means hit-call score of the fitted dose curve at least 0.9, where 1 is the maximum;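 on AC50: potency is for loss of bursting electrodes relative to DMSO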)
Procedure, shortened: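 Primary rat cortical neurons plated on 16-electrode MEA wells, exposed from day 0 with compound renewed at DIV 5 and 9. Electrodes bursting ≥1 burst per 2 min counted on days 5, 7, 9 and 12; trapezoidal AUC across days, fitted for loss versus DMSO.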

[5] = CCTE_Shafer_MEA_dev_per_burst_interspike_interval: CCTE's Neural Network Formation Assay for Burst Interspike Interval, Shafer Lab (AID 2284044);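 further: mean spike spacing inside bursts as AUC over recordings on days 5 7 9 12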;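 on AC50: potency for a decrease of within-burst interspike interval below DMSO level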
Procedure, shortened: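 Developmental network-formation MEA in primary rat cortical cultures with exposure spanning days 0–12. Within-burst ISI is averaged per well and integrated across recording days by area under the curve, with DMSO as negative control baseline.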

[6] = CCTE_Shafer_MEA_dev_burst_duration_mean: CCTE's Neural Network Formation Assay for Mean Burst Duration, Shafer Lab (AID 2284045);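 on AC50: curve fitted for loss meaning shorter burst duration than DMSO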
Procedure, shortened: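 Primary rat cortical neurons on 48-well 16-electrode MEA plates, exposed from day 0 with renewal at DIV 5 and 9; spontaneous activity recorded on days 5, 7, 9, 12. Well-mean burst duration across bursting electrodes, collapsed as trapezoidal AUC; DMSO baseline.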

[7] = CCTE_Shafer_MEA_dev_interburst_interval_mean: CCTE's Neural Network Formation Assay for Mean Interburst Interval, Shafer Lab (AID 2284046);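 further: well-mean interburst interval of bursting electrodes as AUC over four recording days; curve fitted for decrease in interburst interval relative to DMSO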
Procedure, shortened: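 Primary rat cortical neurons on PEI-coated 48-well MEA plates (laminin added with cells at plating) (16 electrodes/well), exposed from plating day 0 with renewal at DIV 5 and 9. Mean inter-burst interval averaged over bursting electrodes, AUC across days 5, 7, 9, 12; DMSO baseline.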

[8] = CCTE_Shafer_MEA_dev_inter_network_spike_interval_mean: CCTE's Neural Network Formation Assay for Mean Inter-network Spike Interval, Shafer Lab (AID 2284047)
Procedure, shortened: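 Mean time between consecutive network-spike peaks, recorded extracellularly (adaptive spike detection) on DIV 5, 7, 9 and 12, summarized as trapezoidal AUC. Rat cortical cultures on MEAs dosed continuously days 0–12, re-dosed at feeds; loss-of-signal fit relative to DMSO.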

[9] = CCTE_Shafer_MEA_dev_network_spike_number: CCTE's Neural Network Formation Assay for Number of Network Spikes, Shafer Lab (AID 2284048);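 on AC50: fit as a loss of signal meaning fewer network spikes than DMSO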
Procedure, shortened: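 Primary rat cortical neurons on PEI/laminin 48-well MEA plates, dosed from plating day 0 for 12 days, renewed at DIV 5 and 9. Network spike counts recorded DIV 5, 7, 9, 12, collapsed as trapezoidal AUC; DMSO baseline.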

[10] = CCTE_Shafer_MEA_dev_network_spike_peak: CCTE's Neural Network Formation Assay for Mean Number of Electrodes in Network Spike, Shafer Lab (AID 2284049);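 on AC50: fitted for loss of signal meaning fewer electrodes in network spikes than DMSO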
Procedure, shortened: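 Network-spike peak electrode count from recordings on days 5, 7, 9 and 12 was combined as trapezoidal area under the curve. Rat cortical cultures were treated continuously from plating, with compound renewed at each feed (DIV 5, 9); fits versus DMSO.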

[11] = CCTE_Shafer_MEA_dev_spike_duration_mean: CCTE's Neural Network Formation Assay for Mean Spike Duration, Shafer Lab (AID 2284051);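 further: mean network spike duration pooled as area under curve over DIV 5 to 12 recordings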;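 on AC50: potency for a decrease in mean network spike duration versus DMSO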
Procedure, shortened: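 Spontaneous activity was recorded on days 5, 7, 9 and 12 from rat cortical cultures grown on microelectrode arrays and dosed continuously from day 0, with media and compound renewed after the DIV 5 and 9 recordings. Network-spike duration was collapsed by area under the curve.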

[12] = CCTE_Shafer_MEA_dev_per_network_spike_spike_number_mean: CCTE's Neural Network Formation Assay for Mean Number of Spikes in a Network Spike, Shafer Lab (AID 2284053);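 on AC50: fitted as decrease in spikes per network spike relative to DMSO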
Procedure, shortened: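 Mean spike count within each network spike, taken in a 0.05 s window at its peak, was recorded on days 5, 7, 9 and 12 and integrated as trapezoidal area under the curve. Rat cortical cultures on MEA plates received continuous compound from day 0, refreshed at medium changes on DIV 5 and 9.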

[13] = CCTE_Shafer_MEA_dev_per_network_spike_spike_percent: CCTE's Neural Network Formation Assay for Percent of Spikes in a Network Spike, Shafer Lab (AID 2284054)
Procedure, shortened: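 Rat primary cortical neurons were grown on 48-well MEA plates (16 electrodes/well), exposed from plating day 0 through day 12, with treatment renewed on DIV 5 and 9. Percent of spikes within 0.05 s network-spike peaks was measured, summarised as AUC across days 5, 7, 9, 12.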

[14] = CCTE_Shafer_MEA_dev_AB: CCTE's Alamar Blue Assay for Cytotoxicity in the Neural Network Formation Assay, Shafer Lab (AID 2284083; active means hit-call score of the fitted dose curve at least 0.9, where 1 is the maximum;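 further: resazurin reduction fluorescence as viability of cultured neurons; twelve days of exposure from plating with re-dosing on DIV 5 and 9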)
Procedure, shortened: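 Resazurin fluorescence, relative to DMSO, gauges viability after twelve days of exposure that began at plating of rat cortical neurons (1.5 x 10^5 cells/well, 48-well MEA); treatment renewed with full medium exchange on DIV 5 and 9.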

[15] = CCTE_Shafer_MEA_acute_AB: CCTE's Alamar Blue Assay for Cytotoxicity in the Neural Acute Assay, Shafer Lab (AID 2284069; active means hit-call score of the fitted dose curve at least 0.9, where 1 is the maximum;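 further: active compounds lower the viability signal compared with DMSO wells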)
Procedure, shortened: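 Resazurin reduction (CellTiter Blue, 1:6 in fresh medium) read at ex 544/em 590 nm marks viability loss relative to DMSO. Cells: primary rat cortical neuron networks on microelectrode arrays, treated after baseline recording at 13 or 15 days in vitro.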

[16] = CCTE_Shafer_MEA_dev_LDH: CCTE's Lactate Dehydrogenase Assay for Cytotoxicity in the Neural Network Formation Assay, Shafer Lab (AID 2284068; active means hit-call score of the fitted dose curve at least 0.9, where 1 is the maximum;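 further: exposure for twelve days from plating with re-dosing on DIV 5 and 9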)
Procedure, shortened: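 Primary rat cortical neurons were cultured on PEI-coated MEA plates and exposed from plating through day 12, with compound renewed at medium changes on DIV 5 and 9. LDH activity was read spectrophotometrically; loss of signal versus DMSO indicates reduced viability.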

[17] = UKN5_HCS_SBAD2_cell_viability: Viability Assessment in the University of Konstanz (UKN) Leist Lab Neurite Outgrowth Assay in human iPSC-derived immature Dorsal Root Ganglia Neurons (UKN5) (AID 2284056)
Procedure, shortened: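 iPSC-derived immature peripheral neurons (SBAD2) seeded on Matrigel with CHIR99021, SU5402 and DAPT, dosed 1 h later for 24 h. Viability from Hoechst H-33342 and calcein-AM live staining, high-content imaging; bidirectional fit versus DMSO.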

[18] = UKN5_HCS_SBAD2_neurite_outgrowth: University of Konstanz (UKN) Leist Lab Neurite Outgrowth Assay in human iPSC-derived immature Dorsal Root Ganglia Neurons (UKN5) (AID 2284070); settings: actives raise or lower the signal
Procedure, shortened: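 Human iPSC-derived immature DRG neurons (SBAD2) on Matrigel with CHIR99021 (1.5 uM), SU5402 (5 uM), DAPT (5 uM); compounds added 1 h post-seeding for 24 h. Calcein-AM neurite area imaged; bidirectional fit vs DMSO.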

Measured: AC50

Sequence of Estrogen receptor (Homo sapiens) (P03372 whole entry, looked up): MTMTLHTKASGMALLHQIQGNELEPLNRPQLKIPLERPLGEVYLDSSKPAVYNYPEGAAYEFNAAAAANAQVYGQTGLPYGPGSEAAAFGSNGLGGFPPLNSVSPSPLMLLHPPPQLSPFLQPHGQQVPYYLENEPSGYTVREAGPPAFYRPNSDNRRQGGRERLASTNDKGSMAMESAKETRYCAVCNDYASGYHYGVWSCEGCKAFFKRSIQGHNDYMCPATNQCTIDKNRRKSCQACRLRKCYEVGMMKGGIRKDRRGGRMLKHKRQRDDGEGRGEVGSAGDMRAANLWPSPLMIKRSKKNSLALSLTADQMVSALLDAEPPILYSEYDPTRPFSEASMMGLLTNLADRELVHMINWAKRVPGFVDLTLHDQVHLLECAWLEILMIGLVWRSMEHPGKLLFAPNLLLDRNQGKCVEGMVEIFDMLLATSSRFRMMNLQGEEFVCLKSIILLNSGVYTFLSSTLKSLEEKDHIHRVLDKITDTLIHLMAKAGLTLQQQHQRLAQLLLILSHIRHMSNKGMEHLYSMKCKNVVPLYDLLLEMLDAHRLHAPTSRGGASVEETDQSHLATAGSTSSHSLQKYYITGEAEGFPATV

Cc1cc(Cc2cc(C)cc(C(C)(C)C)c2O)c(O)c(C(C)(C)C)c1
inactive: [1]
active: DIO2 (gene 1734) 97600 nM | DIO3 (gene 1735) 14200 nM

CCCCCCCCCC=CCC1CC(=O)OC1=O (stereo not given)
inactive: [1]
active: DIO2 (gene 1734) 64300 nM | DIO3 (gene 1735) 27200 nM

O=C(OC(=O)C(F)(F)C(F)(F)F)C(F)(F)C(F)(F)F
inactive: [2] | [3] | [4] | [5] | [6] | [7] | [8] | [9] | [10] | [11] | [12] | [13] | [14]

CCC(C)c1ccccc1O (stereo not given)
inactive: [15]

O=P(O)(O)CCC(F)(F)C(F)(F)C(F)(F)C(F)(F)C(F)(F)C(F)(F)F
inactive: [3] | [5] | [6] | [7] | [8] | [9] | [10] | [11] | [12] | [13] | [16] | [14]

Nc1ccn([C@@H]2O[C@H](CO)[C@@H](O)C2O)c(=O)n1 (stereo not given in full)
active: [2] 472 nM | [3] 314 nM | [4] 333 nM | [5] 850 nM | [6] 856 nM | [7] 695 nM | [9] 125 nM | [10] 329 nM | [11] 358 nM | [12] 205 nM | [13] 119 nM | [16] 1000 nM | [18] 611 nM | [14] 969 nM
inactive: [8] | [17]

O=C(CCCN1CCC(O)(c2ccc(Cl)cc2)CC1)c1ccc(F)cc1
inactive: [8] | [14]
active: [2] 2330 nM | [3] 531 nM | [4] 1650 nM | [5] 1780 nM | [6] 1290 nM | [7] 3120 nM | [9] 568 nM | [10] 2020 nM | [11] 1780 nM | [12] 753 nM | [13] 2980 nM | [17] 55600 nM | [16] 7350 nM | [18] 20200 nM

CCCCCCCCCCCCOS(=O)(=O)O
active: DIO2 (gene 1734) 101000 nM | DIO3 (gene 1735) 99600 nM

COc1cc([N+](=O)[O-])ccc1N
inactive: [1]

FCOC(C(F)(F)F)C(F)(F)F
inactive: [2] | [3] | [4] | [5] | [6] | [7] | [8] | [9] | [10] | [11] | [12] | [13] | [14]

CCCCCCCCCCCC
active: DIO2 (gene 1734) 24500 nM | DIO3 (gene 1735) 22700 nM

O=C1NS(=O)(=O)c2ccccc21
inactive: [2] | [3] | [4] | [5] | [6] | [7] | [8] | [9] | [10] | [11] | [12] | [13] | [16]
